TTR transcr act: TTR transcription activators in neuroblastoma reporter cells, primary screen, cell-based, luminescence, SH-SY5Y, TTR promoter Gaussia luciferase | 100% = recombinant luciferase protein wells | activation, % at 16.7 µM | 92,000 tested, 1.3% active;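 active = activation above the mean of all tested compounds plus 3 SD, cut at about 9.5% in these data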;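 also: cells exposed to compounds for one day before reading; 0% = median of all test compound wells on the plate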
TTR inh HuH7: TTR promoter reporter inhibitors in hepatoma cells, counter-screen for TTR transcription activator project, cell-based, luminescence, HuH7 hepatoma; shares compounds with TTR transcr act; HuH7 TTR promoter-Gaussia luciferase reporter; inhibition, % at 16.7 µM; 1,100 tested, 4% active; AID 1117279, 2014;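 active = average inhibition above the solvent-only control wells' mean plus 3 SD, cut at about 15% in these data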;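 also: 0% = cells with DMSO only and 100% = cells with inhibitor control FD; inhibitors lower well luminescence so higher value means more inhibition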
TTR up confirm: TTR transcription activators, retest, confirmation, cell-based, luminescence, SH-SY5Y, triplicate; activation, % at 16.7 µM; SHSY5Y TTR promoter Gaussia luciferase; 100% = purified Lucia enzyme wells, no cells; shares compounds with TTR transcr act; 1,100 tested, under 10 active;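 active = mean activation above a set limit taken from the earlier primary screen, cut at about 11% in these data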;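 also: 0% = DMSO-treated cells and 100% = recombinant Lucia luciferase without cells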
The depositor's hits bear a star. The sample as a whole holds a higher share of hits than the screen did.

SMILES	TTR transcr act	others
Cc1ccc(Nc2cc(=O)[nH]c(=O)[nH]2)cc1Cl	9.7*	TTR inh HuH7=-3;TTR up confirm=-1
CC1Cc2ccccc2N1C(=O)CSc1nnnn1C (stereo not drawn)	6
COC(=O)Cn1ncn2c(cc3oc(C)cc32)c1=O	25*	TTR inh HuH7=-15;TTR up confirm=0
CCOC(=O)Cc1csc(NC(=O)COc2cccc(C)c2)n1	0
O=Cc1cc(CCC(=O)O)ccc1O	11*	TTR inh HuH7=-2;TTR up confirm=0
O=C(c1cnc(Cl)c(Cl)c1)N1CCC(Cc2ccccc2)CC1	-1
OCC1CCCCN1C(=S)Nc1ccc(Cl)cc1Cl (stereo not drawn)	1
CCOC(=O)C(=O)Nc1ccccc1C(=O)NC(C)C	0
O=C(NCCc1ccccc1)c1cc(S(=O)(=O)N2CCCCC2)c[nH]1	15*	TTR inh HuH7=-2;TTR up confirm=-1
Cc1ccc2oc(=O)c(/C=C(\O)CC(C)C)nc2c1	1
CCC(C)Sc1ccc([C@H]2N[C@@](CC(C)C)(C(=O)OC)[C@H]3C(=O)N(CC)C(=O)[C@@H]23)cc1 (stereo partly drawn)	3
O=C(COC(=O)c1cc(Br)ccc1O)NNC(=O)c1ccc([N+](=O)[O-])cc1	-2
Cc1ccc([C@@H]2CC=C(C(=O)O)[C@H](c3ccccc3)N2S(=O)(=O)c2ccc(C)cc2)cc1	-1
COc1ccc(CC(=O)Nc2cccc(-c3csc(C)n3)c2)cc1	-1
COc1ccc(/C=C/C(=O)OCC(=O)c2c(N)n(C)c(=O)n(C)c2=O)c(OC)c1	9.8*	TTR inh HuH7=0;TTR up confirm=0
Cc1nc([N+](=O)[O-])cn1CC(=O)c1ccccc1	0
COc1ccc(CNc2ncc(-c3ccccc3)n2C)c(OC)c1OC	11*	TTR inh HuH7=5;TTR up confirm=-1
Cc1nc2c(-c3ccccc3)c(C)nn2c(C)c1CCC(=O)NC(C)CCc1ccco1 (stereo not drawn)	-1
COc1ccc(NCc2ccc3c(c2)OCO3)cc1Cl	0
O=C(C1CC12CCCC2)N1CCC(CO)(Cc2ccccc2Cl)CC1 (stereo not drawn)	13*	TTR inh HuH7=6;TTR up confirm=-1
O=C(NCCCN1CCOCC1)c1ccc(NS(=O)(=O)c2cccc([N+](=O)[O-])c2)cc1	0
COc1ccc(CC(NC(C)=O)C(=O)NC2CCN(C(=O)c3ccc([N+](=O)[O-])cc3)CC2)cc1OC (stereo not drawn)	-2
Cc1cc(C)nc(SCC(=O)c2ccc3c(c2)OCCO3)n1	-1
CCOC(=O)[C@H]1[C@H]2COc3ccc(C)cc3[C@@H]2N2C(=O)c3cc(OC)c(OC)cc3NC(=O)[C@@]12C	1
O=C(/C=C/c1ccco1)N(Cc1cccc(Br)c1)C1CCS(=O)(=O)C1 (stereo not drawn)	-1
SMILES	TTR transcr act	others
CCOC(=O)C1CCN(S(=O)(=O)c2ccc3[nH]c(=O)oc3c2)CC1	1
Oc1ccc(Cl)cc1C=NN1CCCCCC1	-1
CN(CC(=O)Nc1ccccc1Br)C(=O)c1ccncc1	0
Cc1ccccc1NC(=O)Cn1cnc2c(oc3nc4c(cc32)COC(C)(C)C4)c1=O	-1
CC(=O)c1ccc(CC2SC(N)=NC2=O)cc1 (stereo not drawn)	3
NNC(=O)CCn1nnc2ccccc21	0
CCOC(=O)C1=C(c2ccccc2)NC(=O)NC1c1ccc(OC)cc1 (stereo not drawn)	0
O=C(CN1CCOCC1)NCCNS(=O)(=O)c1ccccc1	0
COc1ccc(N2CCN(Cc3cc(=O)oc4cc(C)c(Cl)c(C)c34)CC2)cc1	0
O=C(OCC(=O)N1CCN(c2ccccc2)CC1)c1ccc2ccccc2n1	-3
CCOC(=O)c1ccccc1NC(=O)C(C)Oc1ccccc1 (stereo not drawn)	-2
CCOC(=O)c1oc2ccccc2c1COC(=O)CNC(=O)c1cccc(C)c1	-1
COC(=O)c1cnn(-c2ccccc2)c1/C=N/NC(=S)Nc1ccccc1	11*	TTR inh HuH7=-5;TTR up confirm=-1
COC(=O)c1ccc2nc(C3CCCCC3)c(Cc3ccccc3)n2c1	14*	TTR inh HuH7=14;TTR up confirm=-1
C/C(N)=C(/C#N)C(=O)COC(=O)c1ccccc1C(=O)c1ccc(C)cc1	1
O=C(CNS(=O)(=O)c1ccc(C(=O)N2CCOCC2)cc1)N1CCOCC1	1
NC(=O)CC(NC(=O)Cc1ccc(Br)cc1)c1ccc(NC2CCCCCC2)c([N+](=O)[O-])c1 (stereo not drawn)	10*	TTR inh HuH7=-8;TTR up confirm=0
Cc1cc(C(=O)CSCCCn2c(=O)[nH]c3ccccc32)c(C)n1C	1
Cc1noc(C)c1C(=O)N1CCC1(C)C(=O)NS(=O)(=O)c1ccc(Br)cc1 (stereo not drawn)	-2
Cc1nn(-c2ccccc2)c(C)c1C(=O)NCCc1ccccc1	-1
O=C(NC(=S)NNC(=O)c1ccccc1O)c1ccco1	-1
COC(=O)c1cc(S(=O)(=O)NCC(C)c2ccccc2)c[nH]1 (stereo not drawn)	4
C=C(C)[C@@H](O)COc1c2ccoc2cc2oc(=O)ccc12	10*	TTR inh HuH7=-6;TTR up confirm=0
CNC(=O)c1[nH]cnc1C(=O)Nc1ccc(F)cc1	-1
O=C(CCC(=O)OCCCC(F)(F)C(F)(F)F)Nc1ccc(Cl)cc1Cl	0
SMILES	TTR transcr act	others
COc1ccc(S(=O)(=O)N2CCC(C(=O)Nc3cccc(C(C)=O)c3)CC2)cc1	1
COc1ccc2[nH]cc(C(=O)CN3CCC(C)CC3)c2c1	0
COc1ccc(/C=C/C(=O)OCC(=O)c2ccc3c(c2)NC(=O)CO3)c(OC)c1	0
O=S(=O)(Cc1ccc(Cl)cc1)N1CCN(Cc2ccc3c(c2)OCO3)CC1	-1
Cc1cc([N+](=O)[O-])nn1CCCC(=O)NCc1ccccc1	-1
O=C(CN1CCC(NC(=O)c2ccccc2Cl)CC1)NCc1ccccc1	0
COC(=O)Cn1c(=O)c(C)nc2ccccc21	0
COC(=O)/C(C#N)=C/c1ccc(N2CCOCC2)c([N+](=O)[O-])c1	1
COC(=O)[C@]1(CC(C)C)N[C@H](c2ccc(-c3ccc(F)cc3)c(OC)c2)[C@@H]2C(=O)N(C)C(=O)[C@@H]21	13*	TTR inh HuH7=-11;TTR up confirm=0
O=C(O)CC/C(=N/NC(=O)c1cccs1)c1ccccc1	-1
NCCCn1c(C(=O)c2cc(Cl)c(N)c(Cl)c2)c2ccc(C(F)(F)F)cc2[n+]1[O-]	-1
CC1=C(C(=O)Nc2ccccc2C)C(c2ccccc2)NC(=O)N1 (stereo not drawn)	-1
CC(C)(C)[C@H]1C=C(C(=O)O)O[C@@H](OCCCCO)C1	2
O=[N+]([O-])c1cc(Br)c(OCc2nnc(-c3ccccc3)o2)c(Br)c1	2
O=C(NCc1ccco1)C1CCN(Cc2ccc(F)cc2)CC1	4
CCN(CC)C(=O)C1CCN(c2ncnc3c2cnn3-c2ccc(C)cc2C)CC1	-4
NC(=O)COC(=O)c1cc(=O)[nH]c2ccccc12	0

Assay outcomes: PubChem, The Scripps Research Institute Molecular Screening Center
